From PubChem
Peg3 promoter – Peg3 promoter-driven luciferase inhibitors, primary screen, cell-based, HeLa, luciferase luminescence; HeLa PEG-Prom luciferase reporter, overnight; inhibition, % at 20 µM; 1.7% of 360,000 active;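 active = inhibition of at least 50% at 20 µM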
CF NFkB block – inhibitors of PAF-induced NF-kB signaling, primary screen, cell-based, GFP fluorescence, uHTS; 0.86% of 360,000 active; inhibition, % at 5 µM; AID 588850, 2011; KKLEB NF-kB-GFP reporter, GFP fluorescence overnight;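 active = at least 50% inhibition at 5 µM, scaled per plate between neutral and stimulator controls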;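 also: PAF is a Pseudomonas aeruginosa culture filtrate used as stimulus; plate controls were PAF-stimulated DMSO wells for no effect and unstimulated DMSO wells for full effect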
HIF-2a inh – HIF-2a reporter inhibitors, primary screen, luminescence, 786-0 RCC cells. 786-0 RCC cells HIF-2a reporter, luciferase luminescence, overnight. 0.72% of 360,000 active. inhibition, % at 18.8 µM;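 active = inhibition of the luminescence signal of 40% or more relative to plate controls, in a single-dose primary screen at 18.75 µM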
KKLEB cytotox – cytotoxicity in KKLEB CF airway cells, primary screen, cytotoxicity control for CF NF-kB inhibitor project, cell-based, uHTS, fluorescence assay plates; KKLEB CF airway cells viability, ATPlite luminescence, overnight; hits give low values; cells stimulated with P. aeruginosa culture filtrate; activity change (cytotoxicity), % at 5 µM; 0.36% of 360,000 active; AID 602141, 2011;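 active = corrected activity change at or below -50% at 5 µM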
Shn3 inh set2 – reduction of Shn3 3'UTR firefly luciferase signal, primary screen, Schnurri-3 inhibitor project, cell-based, Clone20 osteoblasts, set 2; Clone20 osteoblast Shn3 3'UTR firefly luciferase, 24 h; inhibition, % at 12.5 µM; 0.52% of 360,000 active; AID 588674, 2011;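 active = mean inhibition of at least 75% with every replicate also reaching 75%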;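 also: 0% = median of neutral control wells and 100% = pilot-screen positive control compound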
* hit, by the source's call; . = no result shown; ! = repeats disagree. Hits are enriched below; roughly 2.6% of the tested compounds scored in any of these assays.

SMILES	Peg3 promoter	CF NFkB block	HIF-2a inh	KKLEB cytotox	Shn3 inh set2
On1ccccc1=S	100.4*	-8.8	10.8	0.8	83.5
COc1ccc2[nH]c(=O)c(CN(CC3CCCO3)C(=S)Nc3ccccc3)cc2c1 (stereo not drawn)	27.7	-3.9	10.4	7.7	21.6
CN(C)CCCN(C(=O)COc1ccc(Cl)cc1)c1nc2cc3c(cc2s1)OCO3	64.4*	-14.1	-0.3	-11.1	11.4
Cc1ccc(/C=C/S(=O)(=O)NCC(=O)OCC(=O)NCc2ccccc2)cc1	12.2	-11.3	15.4	6.3	15.0
CC(C)Nc1ncnc2c1ncn2[C@H]1CN(CCN2CCOCC2)C[C@@H](CO)O1	-5.0	15.3	2.4	-8.6	20.6
CCOC(=O)c1ccccc1NC(=O)COC(=O)CCC1CCCC1	13.2	2.2	8.7	5.7	18.4
CSc1ccccc1NC(=O)CN(C)C(=O)c1ccc2c(c1)OCCO2	-9.8	15.2	-2.2	-13.3	-10.1
COc1ccc(-c2csc3ncnc(Nc4ccc(O)cc4)c23)cc1	2.2	32.1	21.2	-2.2	18.6
CCc1ccc2c(c1)C(=O)C(=O)N2CCS(=O)(=O)c1ccccc1	-1.4	29.2	-11.9	-6.9	-6.3
Fc1cccc(/C=N/Nc2nncc3ccccc23)c1	-104.5	-16.3	-93.9	-39.5	3.5
Cc1cc(C2CCCCC2)n(O)c(=O)c1	50.6*	19.6	19.7	-16.2	60.8
CC(Nc1ncnc2sccc12)c1ccccc1 (stereo not drawn)	14.2	-4.1	15.0	2.1	86.6*
Cc1cc2oc3cc(NCCC4CCCN4C)ccc3c(=O)c2cc1C (stereo not drawn)	83.2*	-17.0	-259.7	-15.7	-181.0
O=C(CSc1ccc(Cl)cc1)Nc1cccc(-c2nc3ccccc3[nH]2)c1	51.2*	-43.3	3.1	-8.6	-8.1
O=C(Nc1c2ccccc2nc2ccccc12)C(Cl)(Cl)Cl	96.4*	-84.7	14.8	8.3	-2.5
CCC1COC(c2cccn2Cc2ccccc2Cl)=N1 (stereo not drawn)	3.8	0.6	20.8	-8.3	-27.2
Cc1cc(C)c(S(=O)(=O)/N=C2\C=C(Nc3ccc(C(=O)O)cc3)C(=O)c3ccccc32)c(C)c1	103.3*	91.1*	-14.0	-63.3*	74.4
N#C/C(N=Nc1ccccc1O)=N\Nc1ccccc1O	66.6*	-46.3	-70.7	0.6	34.5
COc1ccccc1NC(=O)N(Cc1cccs1)Cc1cc2cc3c(cc2[nH]c1=O)OCO3	53.2*	21.2	32.4	-12.0	20.4
NC(N)=N/N=C/c1ccc(OCc2ccc(Cl)cc2)cc1	110.1*	35.4	-124.3	-31.0	73.2
CCOc1ccc(/C=C/C(=O)Nc2ccc(C(N)=O)cc2)cc1OC	1.3	-8.5	3.7	-9.8	12.8
CC(=O)c1cccc(NS(=O)(=O)c2ccc(-c3cnc(C4CC4)o3)cc2)c1	46.6	13.5	21.2	-11.5	85.2*
Oc1ccccc1-c1nnc(SCCN2CCOCC2)n1Cc1ccccc1	53.4*	5.5	-20.1	0.2	51.5
Cc1ccc(N=C2NC(=O)/C(=C/c3cn(C)c4ccccc34)S2)cc1C	-5.0	53.2*	-45.4	0.2	-10.1
Cc1ccc(Nc2cc(C)nc(NCc3ccccc3)n2)cc1	73.3*	37.1	-7.3	-29.2	82.4
SMILES	Peg3 promoter	CF NFkB block	HIF-2a inh	KKLEB cytotox	Shn3 inh set2
Cc1ccc(S(=O)(=O)c2c(C)nn(C(C)(C)C)c2OC(=O)c2ccc(Br)o2)cc1	70.0*	12.9	-3.7	1.7	73.6
CN(C)CCCN(C(=O)c1ccc2c(c1)CCCC2)c1nc2ccc(Cl)cc2s1	107.7*	11.0	-4.2	-23.8	19.5
CC1(C)CC2CC(C)(CN2C(=S)Nc2ccccc2F)C1 (stereo not drawn)	7.5	2.4	8.8	-10.9	8.9
N#Cc1c2ccc([N+](=O)[O-])cc2[n+]([O-])n1-c1ccccc1	100.2*	-23.8	-16.4	-38.2	31.5
CCN1CCN(c2ccc(NC(=O)CCc3c(C)nc4c(-c5ccccc5)c(C)nn4c3C)cc2)CC1	69.5*	-6.2	22.8	-27.2	1.7
Cc1ccccc1OCC(=O)OCC(=O)NC1CCCC(C)C1C (stereo not drawn)	-0.8	5.1	12.1	10.4	2.6
Cc1nn(C(C)C)c(C)c1CN1CCC(C(=O)Nc2cccc(-c3cccc(F)c3)c2)CC1	88.6*	30.6	0.1	-4.8	14.4
CC(C)CCNC(=O)c1ccc(CSCc2cccc(F)c2)o1	6.0	10.2	-17.2	2.3	-4.3
CCCCCCN1C2=NCCN2c2ccccc21	7.3	10.9	4.5	-13.6	-8.5
Cc1ccc(COc2ccc(/C=N/O)cc2)cc1	-281.5	-18.6	-176.5	4.4	-122.7
O=C(O)c1cccc(NC2=C(n3nnc4ccccc43)C(=O)c3ccccc3C2=O)c1	-14.6	5.6	-42.0	-9.5	-9.3
CC(=O)c1ccc(NC(=O)c2ccc([N+](=O)[O-])o2)cc1	30.9	10.6	19.8	0.3	-66.4
C(=Cc1c[nH]c2ccccc12)c1nccc2ccccc12	-91.5	-249.2	-52.5	-55.0*	-1.8
O=C1Nc2c(Br)cc(Br)c3cccc1c23	73.6*	-22.4	2.0	-2.6	6.9
CCN(CC)c1ccc(C(=C2C=CC(=[N+](CC)CC)C=C2)c2ccc(N(CC)CC)cc2)cc1	105.6*	91.7*	97.5*	-101.1*	89.0*
CCOc1ccccc1C=NNC(=O)C(=O)NN=Cc1ccccc1OCC	17.4	-2.1	10.3	-4.8	4.9
CN1CCC(N2CCN(C3CN(C4CCCCC4)S(=O)(=O)C3)CC2)CC1 (stereo not drawn)	4.0	2.6	-6.0	-0.6	-7.8
O=C(NCc1cccnc1)c1cc(C2CCCCN2C(=O)c2ccc3c(c2)CCO3)on1 (stereo not drawn)	6.0	-2.3	8.3	-7.1	-11.3
O=S(=O)(Nc1cc(C(F)(F)F)ccc1N1CCOCC1)c1ccc2ccccc2c1	50.5*	23.2	21.5	-4.5	11.6
Cc1c(CCOC(=O)CC23CC4CC(CC(C4)C2)C3)sc[n+]1CC(=O)c1ccc(Br)cc1	48.8	11.0	1.0	-8.5	93.7*
C#CCOCCOCCOCCNc1nc(N2CCN(C(=O)CCCCCCCCCCNC(=O)Cn3cc(C[C@@H](C)O)nn3)CC2)nc(N2CCN(C(=O)CCCCCCCCCCNC(=O)[C@@H]([C@H](C)CC)n3cc(CCCCCN)nn3)CC2)n1	101.2*	20.2	0.6	-40.3	20.0
O=[N+]([O-])c1ccc(N2CCN(Cc3ccccc3)CC2)c2c1no[n+]2[O-]	95.0*	42.3	23.5	-60.9*	77.4
O=C(c1cccc([N+](=O)[O-])c1)N1CCN(c2n[nH]c(=O)[nH]c2=O)CC1	8.2	-2.4	-2.4	2.5	4.3
